Target: T1, Proteasome subunit beta (Trypanosoma cruzi) (UniProt O96673)
T1 sequence (whole entry): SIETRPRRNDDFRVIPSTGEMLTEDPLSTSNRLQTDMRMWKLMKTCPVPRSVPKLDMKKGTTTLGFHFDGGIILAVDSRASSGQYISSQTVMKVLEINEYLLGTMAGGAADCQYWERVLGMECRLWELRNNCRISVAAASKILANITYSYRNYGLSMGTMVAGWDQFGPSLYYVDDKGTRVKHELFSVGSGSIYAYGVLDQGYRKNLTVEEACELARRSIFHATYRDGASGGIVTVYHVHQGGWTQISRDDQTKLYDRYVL
Test: Trypanosoma cruzi proteasome chymotrypsin-like activity (TcProtChymo) assay. Note: in the data most compounds retested in dose-response had high values.
Format: functional
Set-up: scale not given: direction of the effect not stated beside the values
Conditions: 9.37 µM

In order of rising Percent Effect:
1. Cn1ncc2c(NCCOc3ccc(F)cc3)nc(C3CCCC3)nc21  -0.355%
2. COCC1c2c(cnn2C)CCN1Cc1ccoc1 (stereo unspecified)  0.0845%
3. COc1cc(OC)c(C2Nc3cc(Cl)ccc3C3=NCCN32)cc1OC (stereo unspecified)  1.32%
4. CC(C)c1nc(CN(C)CC2CCN(CCO)CC2)no1  1.9%
5. Cc1noc2nc(C3CCN(Cc4cccnc4)CC3)cc(C(F)F)c12  2.03%
6. COc1c(CNC(c2nccn2C)C(C)C)c(C)nn1C (stereo unspecified)  2.84%
7. COc1ccc(Cc2nnc(SC)o2)cc1OC  8.72%
8. Cc1ccc(CN2CC3(CCN(C(=O)c4cscn4)C3)C2)s1  9.85%
9. CCOc1ccc(N2CCCN=C2NC(=O)c2ccccc2C)cc1  9.98%
10. c1ccc2c(N3CCCC3Cn3cccn3)ncnc2c1 (stereo unspecified)  10.2%
11. Fc1cnc(N2C[C@H]3CCC[C@@]3(COc3ccccn3)C2)nc1  10.5%
12. Cc1csc(N2CCN(C(=O)CCc3ccccn3)CC2)n1  10.8%
13. CC(=O)Nc1nc(CN2CCCCC2Cn2cccn2)cs1 (stereo unspecified)  10.8%
14. Cc1nccc(-c2cccc(NCC(=O)N3CCNC3=O)c2)n1  11.2%
15. CCCc1nc(CN2CCOC(Cn3cncn3)C2)no1 (stereo unspecified)  12.3%
16. Cc1nn(C)c(C)c1CNC1CCOc2ccccc21 (stereo unspecified)  13.7%
17. CCS(=O)(=O)N1CCC2(CCCN(Cc3cc(OC)ccc3F)C2)C1 (stereo unspecified)  14.6%
18. O=C(NCC1CC1)c1nc(COc2ccc3c(c2)OCO3)no1  15.5%
19. COC(=O)c1ccc(C(=O)NS(=O)(=O)c2cncc(Br)c2)cc1  15.7%
20. CC(C)OCc1ncn2c1CN(Cc1ccc(F)cc1)CCC2  22%

Species: Homo sapiens
Test: To identify inhibition of the IFN signalling (Jak-Stat) pathway via expression of an eGFP reporter gene under the control of an IFN-stimulated response element (ISRE) containing MxA promoter.
Format: functional
Set-up: scale not given: direction of the effect not stated beside the values
Conditions: 30 µM

In order of rising Percent Effect:
1. CCOc1ccc(N2CCCN=C2NC(=O)c2ccccc2C)cc1  -13.7%
2. COc1ccc(Cc2nnc(SC)o2)cc1OC  -12.7%
3. CN(C)[C@@H]1CCN(c2ncccn2)[C@H]1Cc1ccncc1  -12.2%
4. Fc1cnc(N2C[C@H]3CCC[C@@]3(COc3ccccn3)C2)nc1  -10.5%
5. CC(C)OCc1ncn2c1CN(Cc1ccc(F)cc1)CCC2  -10.1%
6. COCC1c2c(cnn2C)CCN1Cc1ccoc1 (stereo unspecified)  -9.84%
7. COc1c(CNC(c2nccn2C)C(C)C)c(C)nn1C (stereo unspecified)  -7.86%
8. CCN1CCOC(CNCc2ccccc2OCC(=O)N(C)C)C1 (stereo unspecified)  -7.21%
9. c1ccc(-c2nnc(CNCCn3cccn3)o2)cc1  -4.79%
10. O=C1COc2cc(C(=O)NS(=O)(=O)c3ccccc3F)ccc2N1  -3.9%
11. Cc1ccc(CN2CC3(CCN(C(=O)c4cscn4)C3)C2)s1  -1.49%
12. COCCN1CC[C@@H]2OC[C@H](C(=O)NCc3cccs3)C[C@@H]2C1  -0.0889%
13. CC(C)c1nc2c(n1C)CCN(Cc1nc(-c3cccs3)no1)C2  0.809%
14. CC(C)c1nc(CN(C)CC2CCN(CCO)CC2)no1  1.02%
15. O=C([C@H]1CCCO1)N1CCc2ncnc(NC3CC3)c2CC1  3.34%
16. CCOc1cc(C)nc(N2CCN(Cc3nccn3C)CC2)n1  4.49%
17. Cc1nnc(N2CCC(CN(C)C(C)C)CC2)c(C#N)c1C  4.7%
18. CN(Cc1nnc(C2CC2)n1C)C1CCN(Cc2ccc(F)cc2)C1 (stereo unspecified)  5.85%
19. Cc1csc(N2CCN(C(=O)CCc3ccccn3)CC2)n1  6.58%
20. O=C(c1ccc(Cl)c(Cl)c1)N1CCCC(n2cncn2)C1 (stereo unspecified)  6.82%
21. CC(C)c1nnc2n1CCN(C(=O)CN1Cc3ccccc3C1=O)C2  6.89%
22. Cc1cc(-c2nnc(SCC(=O)O)n2C(C)c2ccccc2)nn1C (stereo unspecified)  7.01%
23. O=C(NCC1CC1)c1nc(COc2ccc3c(c2)OCO3)no1  7.56%
24. Cc1ccc2c(c1)c(CNC(=O)C1CC(=O)N(C3CCCC3)C1)nn2C (stereo unspecified)  10%
25. O=C(NCc1ccc(F)cc1)N1CCC(C2OCCO2)CC1  13.8%
26. CCN(CC)C(=O)CCNC(=O)N1CCC(c2ccccc2)C1 (stereo unspecified)  15.7%
27. Cc1nccc(-c2cccc(NCC(=O)N3CCNC3=O)c2)n1  16.4%
28. CCS(=O)(=O)N1CCC2(CCCN(Cc3cc(OC)ccc3F)C2)C1 (stereo unspecified)  16.9%
29. CC(=O)Nc1nc(CN2CCCCC2Cn2cccn2)cs1 (stereo unspecified)  20.7%
30. N#CC1(C(=O)N2CCN(Cc3ccon3)CC2)CCC1  23.8%
31. CC(NCc1ccc(Cl)o1)c1nnc2n1CCCC2 (stereo unspecified)  24.2%
32. COC(=O)c1ccc(C(=O)NS(=O)(=O)c2cncc(Br)c2)cc1  26.4%
33. Cc1ccc(NC(=O)Cn2cc(I)cn2)cc1  28.2%
34. CN(C(=O)c1cccc2[nH]ncc12)C1CCN(c2ccccn2)CC1  30.5%
35. Cn1ncc2c(NCCOc3ccc(F)cc3)nc(C3CCCC3)nc21  49.2%
36. c1ccc2c(N3CCCC3Cn3cccn3)ncnc2c1 (stereo unspecified)  50.9%

— ChEMBL document CHEMBL3988442, “University of Dundee, Small-Polar-MMV Screening Library” (2021)
